The record followed here is PubChem BioAssay (EPA / NIEHS).

What is called AC50 is the midpoint of the concentration-response curve, whichever way the signal moves.

Molecules are shown by their SMILES. Results filed as inconclusive are left out. The source made the active and inactive calls. Rule for the calls, unless noted: active = hit-call score of the fitted dose curve at least 0.9, where 1 is the maximum; inactive = score below 0.9.

Read-out in assay [1]: Human Leukocyte Antigen - DR isotype (HLADR), HLA-DRA (gene 3122)
Briefly: BSK_3C_HLADR: BioMAP Diversity Plus: 3C Assay for Human Leukocyte Antigen - DR isotype (HLADR) Biomarker Activity (AID 2283019).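 For outcome: ELISA of cell-surface HLA-DR on HUVEC 24 h after dosing.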 The settings on record: primary human endothelial cells (HUVEC); actives raise or lower the signal. The essentials:
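Endothelial cells from human umbilical vein are treated with test chemical; after 24 h, HLA-DR levels are measured by ELISA. Data are fitted in both directions using DMSO as the baseline.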

Read-out in assay [2]: Interleukin-8 (IL8), CXCL8 (gene 3576)
Nature of the assay: BSK_3C_IL8: BioMAP Diversity Plus: 3C Assay for Interleukin-8 (IL8) Biomarker Activity (AID 2283020). The settings on record: primary human endothelial cells (HUVEC); actives raise or lower the signal. The essentials: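 HUVEC, 3C stimulation; 24 h compound exposure; IL-8 read by ELISA; gain or loss of signal fitted relative to DMSO control.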

Read-out in assay [3]: Monokine induced gamma interferon (MIG), CXCL9 (gene 4283)
Nature of the assay: BSK_3C_MIG: BioMAP Diversity Plus: 3C Assay for Monokine induced gamma interferon (MIG) Biomarker Activity (AID 2283021). Particulars: primary human endothelial cells (HUVEC); actives raise or lower the signal. The gist of the method:
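HUVEC, 3C system; 24 h chemical exposure; MIG by ELISA; bidirectional fit vs DMSO baseline.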

Assay [4] addresses human Vitamin D Receptor (VDR), VDR (gene 7421) (UniProt P11473). Nature of the assay: ATG_VDR_TRANS: Attagene TRANS-FACTORIAL HepG2 Assay for human Vitamin D Receptor (VDR) (AID 2283022; active = hit-call score of the fitted dose curve at least 0.9, where 1 is the maximum). The gist of the method: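 Fluorescence of labelled reporter cDNA fragments, resolved by capillary electrophoresis, gives mRNA induction after 24 h treatment of HepG2 cells carrying transfected Gal4-fusion reporter units. Activity is fitted in the positive direction with DMSO as baseline.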

Assay [5] can be described thus: BSK_3C_SRB: Viability Assessment in the BioMAP Diversity Plus: 3C Assay (AID 2283023).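 Note: fitted both ways against DMSO so a hit may be signal rise or drop.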 Particulars: primary human endothelial cells (HUVEC). The essentials: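 Cells were dosed with chemical, cultured 24 h, fixed with 10% TCA, stained with 0.1% SRB and read at 560 nm. Human umbilical vein endothelium was used; DMSO served as negative control and baseline.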
Read-out in assay [6]: Matrix Metallopeptidase 1 (MMP1), MMP1 (gene 4312)
Nature of the assay: BSK_BE3C_MMP1: BioMAP Diversity Plus: BE3C Assay for Matrix Metallopeptidase 1 (MMP1) Biomarker Activity (AID 2283024). The settings on record: primary human bronchial epithelial cells; actives raise or lower the signal. The gist of the method: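 ELISA read-out of MMP1 in human lung bronchial epithelial primary cultures, 24 h post-dose; bidirectional curve fit vs DMSO baseline, gain or loss of signal scored.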

Assay [7] is described as follows: BSK_3C_Vis: BioMAP Diversity Plus: 3C Assay for Morphology Visualization (AID 2283025).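 For AC50: light microscopy image of cell morphology used as background control.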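 Note: fitted both ways so gain or loss versus DMSO counts.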 Particulars: primary human endothelial cells (HUVEC). The essentials:
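HUVEC, 3C system; light microscopy of morphology at 24 h post-dose. Bidirectional fit vs DMSO baseline. Secondary readout, background-control function.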

Read-out in assay [8]: Pselectin, SELP (gene 6403)
Briefly: BSK_4H_Pselectin: BioMAP Diversity Plus: 4H Assay for Pselectin Biomarker Activity (AID 2283026). Particulars: primary human endothelial cells (HUVEC); actives raise or lower the signal. The gist of the method: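 HUVEC, 24 h chemical exposure; P-selectin read by ELISA. Bidirectional curve fit vs DMSO baseline; gain or loss of signal scored.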

Assay [9] is described as follows: BSK_4H_SRB: Viability Assessment in the BioMAP Diversity Plus: 4H Assay (AID 2283027).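 Note: cells exposed to compound for 24 h before staining.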 Particulars: primary human endothelial cells (HUVEC). The gist of the method:
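Cytotoxicity read-out in primary human endothelial cells: after 24 h compound exposure, cells were TCA-fixed (10%), stained with 0.1% SRB and absorbance taken at 560 nm. Values fitted in both directions relative to DMSO.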

Assay [10] can be described thus: BSK_BE3C_SRB: Viability Assessment in the BioMAP Diversity Plus: BE3C Assay (AID 2283028). The settings on record: primary human bronchial epithelial cells. The gist of the method:
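Overt cytotoxicity was assessed as total protein in confluent human primary bronchial epithelial cultures 24 h after chemical addition, using 0.1% sulforhodamine B staining read at 560 nm.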

Read-out in assay [11]: Thrombomodulin, THBD (gene 7056)
Nature of the assay: BSK_3C_Thrombomodulin: BioMAP Diversity Plus: 3C Assay for Thrombomodulin Biomarker Activity (AID 2283029). The settings on record: primary human endothelial cells (HUVEC); actives raise or lower the signal. The essentials: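 HUVEC, 3C conditions; compound 24 h; thrombomodulin by ELISA; bidirectional curve fit vs DMSO baseline; parallel SRB total-protein staining for cytotoxicity.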

Read-out in assay [12]: Human Leukocyte Antigen - DR isotype (HLADR), HLA-DRA (gene 3122)
Nature of the assay: BSK_BE3C_HLADR: BioMAP Diversity Plus: BE3C Assay for Human Leukocyte Antigen - DR isotype (HLADR) Biomarker Activity (AID 2283032). The settings on record: primary human bronchial epithelial cells; actives raise or lower the signal. The essentials:
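Primary human bronchial epithelial cells (BE3C); 24 h chemical exposure; HLA-DR by ELISA; bidirectional curve fit vs DMSO baseline.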

Read-out in assay [13]: Vascular cell adhesion molecule 1 (VCAM1), VCAM1 (gene 7412)
Nature of the assay: BSK_4H_VCAM1: BioMAP Diversity Plus: 4H Assay for Vascular cell adhesion molecule 1 (VCAM1) Biomarker Activity (AID 2283033).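 Note: cell-surface VCAM-1 protein measured by ELISA.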 Particulars: primary human endothelial cells (HUVEC); actives raise or lower the signal. The essentials:
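HUVEC, 24 h post-dose; VCAM-1 by ELISA. Bidirectional curve fit vs DMSO baseline. Parallel SRB total-protein stain (0.1% SRB after 10% TCA fixation, 560 nm) for cytotoxicity.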

Read-out in assay [14]: Interferon-gamma inducible Protein 10 (IP10), CXCL10 (gene 3627)
Nature of the assay: BSK_BE3C_IP10: BioMAP Diversity Plus: BE3C Assay for Interferon-gamma inducible Protein 10 (IP10) Biomarker Activity (AID 2283034). The settings on record: primary human bronchial epithelial cells; actives raise or lower the signal. The essentials:
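ELISA readout of IP-10 in BE3C system: primary human bronchial epithelial cells, 24 h post-dosing; bidirectional curve fit vs DMSO baseline.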

Read-out in assay [15]: Transforming growth factor beta 1 (TGFb1), TGFB1 (gene 7040)
Nature of the assay: BSK_BE3C_TGFb1: BioMAP Diversity Plus: BE3C Assay for Transforming growth factor beta 1 (TGFb1) Biomarker Activity (AID 2283036;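 note: TGF-b1 protein level measured by ELISA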). Particulars: primary human bronchial epithelial cells; actives raise or lower the signal. The essentials:
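Read-out: ELISA for TGF-b1 in primary human bronchial epithelial cultures, 24 h post-dose. Bidirectional curve fitting vs DMSO control; gain or loss of signal both scored.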

Read-out in assay [16]: urokinase plasminogen activator (uPA), PLAU (gene 5328)
Nature of the assay: BSK_BE3C_uPA: BioMAP Diversity Plus: BE3C Assay for urokinase plasminogen activator (uPA) Biomarker Activity (AID 2283038).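 Note: uPA protein level quantified by ELISA in cell cultures; uPA read one day after compound addition.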 The settings on record: primary human bronchial epithelial cells; actives raise or lower the signal. The gist of the method: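 Measured by ELISA: uPA from human primary bronchial epithelial cells 24 h after chemical treatment. Values derive from bidirectional curve fitting with DMSO serving as negative control. Total protein by SRB staining in parallel wells flagged overt cytotoxicity.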

Read-out in assay [17]: Plasminogen activator inhibitor-1 (PAI1), SERPINE1 (gene 5054)
Briefly: BSK_BE3C_PAI1: BioMAP Diversity Plus: BE3C Assay for Plasminogen activator inhibitor-1 (PAI1) Biomarker Activity (AID 2283037). The settings on record: primary human bronchial epithelial cells; actives raise or lower the signal. The essentials:
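ELISA read-out of PAI-1 from human bronchial epithelial primary cells, 24 h post-dosing; bidirectional curve fit vs DMSO baseline, gain or loss of signal scored.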

Read-out in assay [18]: Vascular endothelial growth factor receptor 2 (Homo sapiens) (UniProt P35968)
Briefly: BSK_4H_VEGFRII: BioMAP Diversity Plus: 4H Assay for Vascular endothelial growth factor receptor 2 (VEGFR2) Biomarker Activity (AID 2283031). Particulars: primary human endothelial cells (HUVEC); actives raise or lower the signal. The essentials:
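VEGFRII levels on human vascular endothelial primary cells were determined by ELISA at 24 hours post-dosing, with gain- or loss-of-signal fitted against DMSO controls.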

human Vitamin D Receptor (VDR), VDR (gene 7421), sequence (P11473 whole entry, looked up, the tested form may be a part): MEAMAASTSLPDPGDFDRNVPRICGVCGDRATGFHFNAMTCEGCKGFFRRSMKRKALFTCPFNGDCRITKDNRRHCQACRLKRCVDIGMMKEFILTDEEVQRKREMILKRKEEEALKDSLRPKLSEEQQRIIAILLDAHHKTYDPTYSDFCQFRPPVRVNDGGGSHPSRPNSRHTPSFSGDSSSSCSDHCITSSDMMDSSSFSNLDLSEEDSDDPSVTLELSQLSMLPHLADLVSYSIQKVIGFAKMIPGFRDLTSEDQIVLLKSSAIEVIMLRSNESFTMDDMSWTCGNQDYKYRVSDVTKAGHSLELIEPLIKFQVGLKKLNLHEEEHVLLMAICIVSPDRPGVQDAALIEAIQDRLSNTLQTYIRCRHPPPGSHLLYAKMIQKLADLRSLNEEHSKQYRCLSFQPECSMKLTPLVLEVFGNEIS

Consider `CCOC(=O)NCCOc1ccc(Oc2ccccc2)cc1`, for which the AC50 in assay [1] is 25.5 µM (active); in [2], 15 µM (active); in [5], 20 µM (active); in assay [7], 39 µM (active); in assay [12] it was 15.7 µM (active). Also, the result in [3], in assay [4], in assay [6], in [8], in assay [9] and in [10] was inactive. In addition, the result in assay [11], in [13], in assay [14], in assay [15] and in [16] was inactive.
Take `N[C@@H](Cc1cc(I)c(Oc2ccc(O)c(I)c2)c(I)c1)C(=O)O`: the result in assay [1], in [2], in [3], in assay [4], in assay [5] and in assay [7] was inactive. Also, the result in assay [8], in assay [9], in [10], in assay [11], in assay [12] and in assay [13] was inactive. The outcome in assay [15] was inactive. In addition, the figures for the AC50 in assay [6], in assay [14] and in [17] were 3.8 µM (active), 21.3 µM (active) and 18.8 µM (active), respectively.
Consider `CN(C)C(=O)Nc1ccc(Cl)c(Cl)c1`, for which the outcome in assay [1], in assay [2], in [3], in assay [5], in assay [6] and in assay [7] was inactive. Further, the outcome in assay [8], in assay [9], in [10], in assay [11], in assay [12] and in assay [13] was inactive. For the same compound, the result in assay [14], in assay [15] and in assay [16] was inactive.
As to `COC(=O)c1ccc(I)cc1S(=O)(=O)NC(=O)Nc1nc(C)nc(OC)n1`, the outcome in assay [1], in [2], in assay [3], in assay [5], in assay [6] and in assay [7] was inactive. The outcome in assay [8], in [9], in assay [10], in [11], in assay [18] and in [12] was inactive. For the same compound, the result in assay [13], in assay [14], in assay [15] and in assay [16] was inactive.
